# Results taken from PubChem BioAssay (Tox21).
# Values without a mark were called inactive. Calls of active or inactive are those of the source. Calls follow the shape of the dose curve; as a rule, active = well fitted curve in the direction sought with a large enough effect in the repeat runs; inconclusive = weak or mixed curves; inactive = flat fitted curve, though single readings scatter.
# Assay: qHTS assay to test for compound auto fluorescence at 535 nm (green) in HepG2 cell free culture (AID 720686)
# Conditions: Cell-free medium, green autofluorescence 485/535 nm; series mostly up to 91.3 µM; fluorescence, % of fluorescein control: at the top concentration
# From the text: U.S. Tox21 Program National Center for Advancing Translational Sciences [NCATS] NIH Chemical Genomics Center [NCGC] U.S. Environmental Protection Agency [EPA] National Institutes of Environmental Health Sciences [NIEHS] National Toxicology Program [NTP] U.S. Food and Drug Administration [FDA] Tox21 Assay Overview: Compound auto fluorescence often interferes with screening of the compound library against various biological targets and signaling pathways. Some of these compounds may have fluorophoric properties. Such properties may interfere with the assay outputs resulting in false positives and/or negatives. To decrease such complications and ensure the compound activities are relevant in terms of biological response, the Tox21 10K compound library was screened for auto fluorescence. From the fluorophores used as reporter signals in our screening assays, the auto fluorescence equivalencies of compounds against three fluorophores have been evaluated: Triamterene, Fluorescein and Rose Bengal sodium for blue, green and red fluorescence, respectively. The fluorescence intensities were measured using Excitation/Emission wavelengths at 405/460nm, 485/535nm and 540/590nm for blue, green and red labels, respectively. This assay includes the green fluorescence data.
# Tox21 Assay Protocol Summary: 5 uL of culture medium (MEM containing 10% FBS) per well was dispensed into black wall/clear bottom 1536-well plates using a Multidrop Combi Dispenser (ThermoFisher Scientific, Waltham, MA). After 23 nL compound or DMSO vehicle was transferred into assay plate by a pintool work station (Kalypsys, San Diego, CA), fluorescence intensities in the assay plates were measured by an Envision (PerkinElmer, Shelton, CT) plate reader using three labels for measuring blue, green and red fluorescence at […] 460, 535 and 590nm respectively.
# % is scaled to controls: 0 for no effect and ±100 for the full control effect; potency is read from the fitted curve at half-maximal effect; tags tell the direction and shape of the fitted curve or compound fluorescence and quenching.
Structure (SMILES),"fluorescence, % of fluorescein control",Potency
Nc1ccc(N=Nc2ccccc2)cc1,-0.298%,–
C=CC(=C)C,0.0457%,–
CC(C)C(Br)C(=O)NC(N)=O (stereo not given),-0.0201% [at 46 µM],–
CCCN,-0.0135%,–
CO/N=C(/C1=NOCCO1)c1ccccc1Oc1ncnc(Oc2ccccc2Cl)c1F,0.0701%,–
Oc1ccc([C@H]2CNCc3c2ccc(O)c3O)cc1O,1.27% [at 46 µM],–
CSC(=O)c1c(C(F)F)nc(C(F)(F)F)c(C(=O)SC)c1CC(C)C,0.0159%,–
C=CC(=O)[O][Sn]([CH2]CCC)([CH2]CCC)[CH2]CCC,-0.0009%,–
CSSC,-0.0172% [at 95.7 µM],–
O.O.O.O=C([O-])[C@H]([O-])[C@@H]([O-])C(=O)[O-].O=C([O-])[C@H]([O-])[C@@H]([O-])C(=O)[O-].[K+].[K+].[Sb+3].[Sb+3],0.0213%,–
Oc1cc(Cl)cc(Cl)c1,-0.207%,–
COP(=S)(NC(C)C)Oc1ccc(C)cc1[N+](=O)[O-] (stereo not given),-0.112%,–
Oc1ccc2[nH]cc(CCCCN3CC=C(c4ccccc4)CC3)c2c1,0.107% [at 46 µM],–
CCN(CC)C(=S)S,–,inactive
[Cl][Hg][c]1ccccc1,-0.0032%,–
CC(Cc1ccc2c(c1)OCO2)NO (stereo not given),-0.0205% [at 95.7 µM],–
CCCCc1ccccc1,-0.0621%,–
COC(=O)N(OC)c1ccccc1COc1ccn(-c2ccc(Cl)cc2)n1,0.0127%,–
C[C@H]1[C@H](c2ccc(Cl)cc2)SC(=O)N1C(=O)NC1CCCCC1,-0.0136%,–
BrCC(Br)(Br)Br,-0.0581% [at 95.7 µM],–

Structure (SMILES),"fluorescence, % of fluorescein control",Potency
O=C1C(Cl)=C(Cl)C(=O)C(Cl)=C1Cl,–,inactive
N#Cc1c[nH]cc1-c1cccc2c1OC(F)(F)O2,0.0534%,–
O=[N+]([O-])c1ccc(CCl)cc1,-0.0062%,–
CCn1cc[n+](C)c1 (tested in a mixture with another compound),-0.0374%,–
CCCCCCCCCCCCCCn1cc[n+](C)c1,–,inactive
CCN(CC)Cc1nccn1-c1ccc([N+](=O)[O-])cc1C(=O)c1ccccc1Cl,0.0268% [at 46 µM],–
CC(=O)[O][Sn]([c]1ccccc1)([c]1ccccc1)[c]1ccccc1,0.107%,–
Nc1nc(N)c(N)c(N)n1,–,28.2 µM [fluorescent] (active)
O=C(NC(=O)c1ccccc1Cl)Nc1ccc(OC(F)(F)F)cc1,0.083%,–
CCC(C)Nc1c([N+](=O)[O-])cc(C(C)(C)C)cc1[N+](=O)[O-] (stereo not given),0.0184%,–
O=S(=O)(NS(=O)(=O)C(F)(F)F)C(F)(F)F,-0.0341%,–
CN1CCc2cc3c(cc2C1O)OCO3 (stereo not given),-0.196%,–
CCCCN(CCCC)C(=S)[S-].CCCCN(CCCC)C(=S)[S-].[Ni+2],0.106% [at 46 µM],–
CCC1COC(Cn2cncn2)(c2ccc(Cl)cc2Cl)O1 (stereo not given),0.154%,–
CC(C)N(C(=O)CCl)c1ccccc1,–,inactive
Nc1nc(N)nc(Cl)n1,0.0065%,–
CC(=O)C(Cl)C(=O)N(C)C (stereo not given),0.0626%,–
CCCCn1cc[n+](C)c1.[Cl][Fe-]([Cl])([Cl])[Cl],0.0247%,–
Clc1ccc(C(c2ccc(Cl)cc2)C(Cl)Cl)cc1,–,inactive
CN(C)C(=S)SSC(=S)N(C)C,–,inactive
